# Source: PubChem BioAssay (National Center for Advancing Translational Sciences (NCATS))
# NPSR antag: qHTS Assay for Antagonists of the Neuropeptide S Receptor: cAMP Signal Transduction. Q6W5P4. CHO-NPSR cells, cAMP TR-FRET, antagonist mode. Potency, µM (titrated, usually from 38.3 µM), for the others: top-dose activity change, negative = inhibition, actives largely listed as inhibitors. 1% of 220,000 active; further: nearly all actives have a fitted effect of over 50% in size
# TrxR1 inh: qHTS Assay for Inhibitors of Mammalian Selenoprotein Thioredoxin Reductase 1 (TrxR1): qHTS. Thioredoxin reductase 1, cytoplasmic (Rattus norvegicus), O89049. 1% of 390,000 active. Potency, µM (series often up to 114 µM), for the others: at the highest dose activity change, negative = inhibition, actives largely listed as inhibitors. recombinant rTrxR1, NADPH fluorescence consumption, selenite substrate; further: nearly all actives have a fitted effect of over 65% in size
#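 Rat TrxR1 (90 nM in the dispensed reagent) was pre-reduced with 400 uM NADPH for 5 min at room temperature, then incubated with compound for 15 min. After 400 uM selenite was added, NADPH fluorescence (Ex 340/Em 450 nm) was followed for 8 min.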
# GALK inh: qHTS Assay for Inhibitors of Human Galactokinase (GALK) | Potency, µM (highest dose often 57.5 µM), for the others: at the top dose activity change, negative = inhibition, usual class: inhibitors | 0.007% of 270,000 active | Purified GALK, Kinase-Glo residual ATP luminescence
# Target sequence (P51570 whole entry, looked up): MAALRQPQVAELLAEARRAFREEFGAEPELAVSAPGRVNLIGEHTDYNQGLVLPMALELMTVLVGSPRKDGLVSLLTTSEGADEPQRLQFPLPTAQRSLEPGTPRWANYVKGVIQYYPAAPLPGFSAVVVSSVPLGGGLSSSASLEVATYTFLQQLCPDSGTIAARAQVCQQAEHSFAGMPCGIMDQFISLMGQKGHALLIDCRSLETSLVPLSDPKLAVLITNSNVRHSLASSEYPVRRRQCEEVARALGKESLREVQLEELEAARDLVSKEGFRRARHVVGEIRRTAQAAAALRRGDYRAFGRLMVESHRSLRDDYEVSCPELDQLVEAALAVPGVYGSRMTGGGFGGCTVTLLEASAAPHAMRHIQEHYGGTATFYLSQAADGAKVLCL
#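 Human GALK (5 nM) with 35 uM ATP and 100 uM galactose in 20 mM HEPES pH 8.0, 5 mM MgCl2, 60 mM NaCl, 1 mM DTT, 0.01% BSA. After 1 h at room temperature, leftover ATP was read by Kinase-Glo Plus luminescence.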
# TrxR1 substrate: qHTS Assay for Substrates of Mammalian Selenoprotein Thioredoxin Reductase 1 (TrxR1): qHTS | Thioredoxin reductase 1, cytoplasmic (Rattus norvegicus), O89049 | purified TrxR1 substrate turnover, NADPH consumption readout | Potency, µM (top dose mostly 114 µM), without a hit: top-dose activity change, negative = substrate turnover | 0.01% of 390,000 active | AID 588456, 2011; further: nearly all actives have a fitted effect of over 50% in size
#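 Rat TrxR1, dispensed at 90 nM, was prereduced with 400 uM NADPH (final) for 5 min at ~22 deg C, then incubated with compound 15 min before 400 uM selenite. A first-read NADPH fluorescence drop versus no-compound background flagged substrates.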
# Starred values were filed as active, the others as inactive; ? = inconclusive; nt = no result given; [ ] = dose if it differs, or a comment. Hits are enriched below; roughly 1.2% of the tested compounds scored in any of these assays. The call rests on the fitted dose curve; in most records, active means well fitted curve in the direction sought with a large enough effect; inconclusive means small, poorly fitted or top-dose-only effect, or another doubt; inactive means no such curve, though single readings can be large; an effect the other way counts as inactive or inconclusive. On the % scale 0 is the no-effect control and ±100 the full control effect; potency means the concentration at half of the fitted maximal effect.
SMILES,NPSR antag,TrxR1 inh,GALK inh,TrxR1 substrate
CCOC(=O)C1=C(C)c2ccccc2OC1(C(=O)OCC)c1ccccc1 (stereo not drawn),nt,44.7µM*,nt,-11.8%
CN1C[C@@H](CS(=O)(=O)N(C)C)C[C@@H]2c3cccc4c3c(cn4C)C[C@H]21,-11.1%[46.1 µM],?,nt,nt
N#CC1(c2ccccc2)CCN(C2CC(=O)N(c3ccc4c(c3)OCO4)C2=O)CC1 (stereo not drawn),3.8%,70.8µM*,-1.0%,5.0%
C=C1C=C(C(F)F)n2ncc(C(=O)NCc3ccccc3F)c2N1,nt,?,nt,-2.5%
COC(=O)[C@]1(C)C[C@H]1[C@H](NP(=O)(c1ccccc1)c1ccccc1)c1ccccc1,12.6µM*,18.8%,nt,6.8%
Cn1cccc1/C=C1/C(=O)NC(=S)N(Cc2ccc(F)cc2)C1=O,?,44.7µM*,-4.0%,-1.7%
O=C(Nc1cc[c]([Sb](=[O])([OH])[OH])cc1)c1ccccc1,nt,?,nt,-4.3%
COC(=O)C[C@]1(C(=O)OC)CN(C#N)N(c2ccc(Cl)cc2)C12c1ccccc1-c1ccccc12,-13.9%[46.1 µM],-25.2%[11.4 µM],-4.4%,3.9%[11.4 µM]
CNCCc1c[nH]c2ccc(O)cc12,?,?,nt,5.6%[57.1 µM]
CSc1ncc(/C=C2/C(=O)NC(=O)N(c3ccc(C)cc3)C2=O)cn1,-24.3%,7.94µM*,-0.8%,0.9%
Cc1ccc(N2C(=O)NC(=O)/C(=C\c3cnc(-c4ccccc4)nc3)C2=O)cc1,-48.4%,3.55µM*,3.5%,2.0%
CN(C)C(=O)Oc1cccc([N+](C)(C)C)c1,?,15.2%[57.1 µM],5.9%,10.5%[57.1 µM]
Cc1ccc(N2C(=O)NC(=O)/C(=C/c3cnn(-c4ccc(C)cc4)c3)C2=O)cc1,-48.8%,?,-4.4%,-1.8%
COC(=O)[C@@H]1[C@@H](C(=O)OC)C2(c3ccccc3-c3ccccc32)N(c2ccc(Cl)cc2)N1C#N,6.31µM*,11.2µM*,-1.5%,-3.3%
CCOC(=O)c1oc2ccc(S(=O)(=O)n3nc(-c4ccc(Br)cc4)cc3N)cc2c1C,nt,29.6%,nt,-0.5%
CCOc1ccc(-c2cn3c(n2)sc2cc(C(=O)N4CCCC(C)C4)ccc23)cc1 (stereo not drawn),nt,37.8%,nt,20.0%
CN1C2CC(OC(=O)[C@H](CO)c3ccccc3)CC1C1OC12 (stereo partly drawn),nt,19.9%[57.1 µM],nt,9.8%[57.1 µM]
O=c1[nH]c(=S)n(-c2ccccc2F)c(O)c1C=NCc1ccco1,10.0%,-10.6%,1.5%,-6.9%
CNCCc1c[nH]c2ccccc12,15.2%,56.2µM*,7.7%,4.7%
CSc1ncc(/C=C2/C(=O)NC(=O)N(c3ccc(Cl)cc3)C2=O)cn1,-45.6%,6.31µM*,-0.6%,-0.5%[57.1 µM]
CCOc1ccccc1N1C(=O)NC(=O)/C(=C/c2ccc3c4c(cccc24)CC3)C1=O,-28.0%[46.1 µM],22.4µM*,1.4%,87.3%
COc1ccc(-c2cc(=O)c3cc(OCC(=O)OC(C)C)ccc3o2)cc1,nt,24.9%,nt,172.9%
CCOc1ccc(N2C(=O)NC(=O)/C(=C/c3cnc(SC)nc3)C2=O)cc1,-33.0%,3.98µM*,-2.3%,-2.7%[57.1 µM]
O=P1(Oc2ccccc2)CC=CC(COC(c2ccccc2)(c2ccccc2)c2ccccc2)O1 (stereo not drawn),nt,1.2%,nt,-5.6%
[O]=[Sb]([OH])([OH])[c]1ccccc1,nt,6.31µM*,nt,-1.0%
SMILES,NPSR antag,TrxR1 inh,GALK inh,TrxR1 substrate
CN[C@H]1C[C@H]2O[C@@](C)([C@H]1OC)n1c3ccccc3c3c4c(c5c6ccccc6n2c5c31)C(=O)NC4,6.31µM*,nt,0.2%,nt
N#CCCN,nt,-6.1%[57.1 µM],nt,2.8%[57.1 µM]
NCC(=O)c1ccc(Br)cc1,nt,-1.2%,nt,-0.8%
O=C(O)c1ccccc1-c1ccc(C=C2C(=O)N(c3ccccc3)C(=S)N(c3ccccc3)C2=O)o1,nt,8.91µM*,-3.1%,1.4%
CCOc1ccc(CCNC(=O)c2cc3c(-c4ccc(OC)c(OC)c4)nn(C)c3s2)cc1OCC,nt,75.1%,nt,99.2%
COC(=O)[C@@H]1C[C@H]1[C@@H](NP(=O)(c1ccccc1)c1ccccc1)c1ccccc1,0.7%,15.8µM*,nt,-0.5%
Cc1ccc(-n2c(O)c(C=NCc3ccco3)c(=O)[nH]c2=S)cc1C,-7.3%[7.67 µM],12.6µM*,4.3%,-2.2%[57.1 µM]
